The results in this text go back to the supplement of paper PMC9135407.

Several values for one entry are separate records, joined by “and”; a condition that tells them apart may be missing. Equal entries are not always repeated. Structures can show the parent of a compound that is named as a salt. Among all 5,800 compounds or so, about 620 (11%) showed activity. This is one part of a sample in which actives are shown more often than they occur. Unmarked numbers belong to inactive results.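 Rule for the calls: active = score above a cut-off or among the top three wells of a plate; in these data no inactive exceeds 0.85.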

The assay has as its system primary human hepatic stellate cells (donor 1). In words: scaled lipid accumulation score (0 = DMSO-like, 1 = nortriptyline-like); higher = stronger HSC inactivation (lipid re-accumulation), active = hit call of the paper. The settings on record: 48 h.
Where [1] appears, read: library stock concentration: 10 mM.
The mark [2] stands for this setting: library stock concentration: 3.33 mM.
The mark [3] stands for this setting: library stock concentration: 1 mM.

On to `CS(=O)(=O)CCNCc1ccc(-c2ccc3ncnc(Nc4ccc(OCc5cccc(F)c5)c(Cl)c4)c3c2)o1.Cc1ccc(S(=O)(=O)O)cc1.Cc1ccc(S(=O)(=O)O)cc1` [listing 1 of 2 here], for which the “scaled lipid accumulation score” value under setting [1] is 1.23 (active).

Regarding `CS(=O)(=O)CCNCc1ccc(-c2ccc3ncnc(Nc4ccc(OCc5cccc(F)c5)c(Cl)c4)c3c2)o1.Cc1ccc(S(=O)(=O)O)cc1.Cc1ccc(S(=O)(=O)O)cc1` [listing 2 of 2 here], the “scaled lipid accumulation score” value under setting [2] is 1.36 (active) and the “scaled lipid accumulation score” value under setting [1] was 1.55 (active).

Take `CCCCC[C@H](O)/C=C/[C@@H]1[C@@H](C/C=C/CCCC(=O)O)[C@@H](O)C[C@H]1O` [5-trans Prostaglandin F2.alpha.]: under setting [3], the “scaled lipid accumulation score” value was at most 0.

Take `CCCCC[C@H](O)/C=C/[C@@H]1[C@@H](C/C=C/CCCC(=O)O)[C@@H](O)C[C@H]1O` [5-trans Prostaglandin F2.alpha. (tromethamine salt)]: the “scaled lipid accumulation score” value under setting [3] is at most 0.

Turning to `CC(C)(C)n1nc(Cc2cccc3ccccc23)c2c(N)ncnc21`, the “scaled lipid accumulation score” value under setting [3] was at most 0.

On to `CCCCC[C@@](C)(O)/C=C/[C@H]1C(=O)C[C@H](O)[C@@H]1C/C=C\CCCC(=O)O` [15(R)-15-methyl Prostaglandin D2], for which the “scaled lipid accumulation score” value under setting [3] is at most 0.

In the case of `CCCCCCCCCCCCCC(=O)N[C@H](C)[C@@H](O)c1ccccc1` [D-erythro-MAPP], the “scaled lipid accumulation score” value under setting [3] is ≤ 0 and 0.048.

For `CC1(C2CCCC2)Cc2cc(OCC(=O)O)c(Cl)c(Cl)c2C1=O` (stereo unspecified), the “scaled lipid accumulation score” value was at most -0.055 under setting [1] and at most -0.021 (library stock concentration: 14 mM).

In the case of `N[C@@H](C(=O)N[C@@H]1C(=O)N2C(C(=O)O)=C(CSc3cn[nH]n3)CS[C@H]12)c1ccc(O)cc1`, the “scaled lipid accumulation score” value under setting [1] is at most 0.

In the case of `CCCCC/C=C/C=C1/C=CC(=O)[C@@H]1C/C=C\CCCC(=O)O` [15-deoxy-.DELTA.12,14-Prostaglandin A2], under setting [3], the “scaled lipid accumulation score” value was at most 0.

Consider `CC(=O)c1ccc2c(c1)N(CCCN(C)C)c1ccccc1S2` [Acepromazine maleate], for which the “scaled lipid accumulation score” value (library stock concentration: 4.5 mM) is 0.524.

On to `CCC(=O)c1ccc2c(c1)N(CCCN(C)C)c1ccccc1S2.Cl` [Propionylpromazine hydrochloride], for which the “scaled lipid accumulation score” value under setting [1] is 0.862 (active).

Take `CC(=O)c1ccc2c(c1)N(CCCN(C)C)c1ccccc1S2.O=C(O)/C=C\C(=O)O` [Acepromazine maleate]: the “scaled lipid accumulation score” value under setting [1] was 0.989 (active).

`CC(=O)c1ccc2c(c1)N(CCCN(C)C)c1ccccc1S2` [Acetopromazine maleate salt]: the “scaled lipid accumulation score” value was 0.726.

As to `CC#CCC(C)[C@@H](O)/C=C/[C@@H]1[C@H]2C/C(=C\CCCC(=O)O)C[C@H]2C[C@H]1O` (stereo partly drawn) [5-cis-15(R)-Iloprost], the “scaled lipid accumulation score” value under setting [3] was at most 0.

Regarding `CN(C)[C@@H]1C(O)=C(C(N)=O)C(=O)[C@@]2(O)C(O)=C3C(=O)c4c(O)cccc4[C@@](C)(O)[C@H]3[C@H](O)[C@@H]12` [Oxytetracycline], the “scaled lipid accumulation score” value was 0.025 (library stock concentration: 4 mM) and at most 0 under setting [1].

Consider `CN(C)[C@@H]1C(O)=C(C(N)=O)C(=O)[C@@]2(O)C(O)=C3C(=O)c4c(O)cccc4[C@@](C)(O)[C@H]3[C@H](O)[C@@H]12` [Oxytetracycline dihydrate], for which the “scaled lipid accumulation score” value was 0.056.

In the case of `CN(C)[C@@H]1C(O)=C(C(N)=O)C(=O)[C@@]2(O)C(O)=C3C(=O)c4c(O)cccc4[C@@](C)(O)[C@H]3[C@H](O)[C@@H]12` [Oxytetracycline hydrochloride], under setting [1], the “scaled lipid accumulation score” value was at most 0.

Regarding `C[C@@H](O)CN(CCN(C[C@@H](C)O)C[C@@H](C)O)C[C@@H](C)O`, under setting [1], the “scaled lipid accumulation score” value was at most 0.

On to `NNC(=O)c1ccncc1.Nc1ccc(C(=O)O)c(O)c1` [Pasiniazid], for which the “scaled lipid accumulation score” value under setting [1] is at most -0.027.

Consider `C#CCCC[C@@H](O)CCCCCCCCCCC(=O)O` [12(S)-hydroxy-16-Heptadecynoic Acid], for which, under setting [3], the “scaled lipid accumulation score” value is at most 0.

As to `COC(=O)CCSCc1ccc(-c2onc(C)c2NC(=O)OC(C)c2ccccc2Cl)cc1` (stereo unspecified), the “scaled lipid accumulation score” value under setting [2] was 0.07 and the “scaled lipid accumulation score” value under setting [1] is at most 0.

In the case of `Cl.Clc1ccc(Cn2c(CN3CCCC3)nc3ccccc32)cc1` [Clemizole hydrochloride], the “scaled lipid accumulation score” value under setting [1] was 0.991 (active).

As to `O=C(O)c1c(Sc2ccccc2)c2cc(Cl)ccc2n1Cc1ccc(Cl)cc1`, under setting [1], the “scaled lipid accumulation score” value is at most -0.001.

Take `Clc1ccc(Cn2c(CN3CCCC3)nc3ccccc32)cc1` [Clemizole hydrochloride]: the “scaled lipid accumulation score” value is 0.205.

As to `CCCCCC(O)C=CC1C2CC(CO2)C1CC=CCCCC(=O)O` (stereo unspecified), under setting [3], the “scaled lipid accumulation score” value is ≤ 0 and ≤ -0.021.

On to `COCC[n+]1c2c(n(Cc3cnccn3)c1C)C(=O)c1ccccc1C2=O` [YM155 (Sepantronium Bromide)], for which the “scaled lipid accumulation score” value reads like this: under setting [2], 0.529; under setting [1], 0.748.

With `Cl.N#CC1=C(N)NC(=C2C(=O)C=CC=C2OCC2CC2)C=C1C1CCNCC1`, the “scaled lipid accumulation score” value under setting [1] was 1.09 (active).

For the compound `N#Cc1c(C2CCNCC2)cc(-c2c(O)cccc2OCC2CC2)nc1N` [IKK-2 Inhibitor VIII], the “scaled lipid accumulation score” value under setting [2] was 0.136.

In the case of `N#Cc1c(C2CCNCC2)cc(-c2c(O)cccc2OCC2CC2)nc1N`, the “scaled lipid accumulation score” value by setting is: (library stock concentration: 80 uM) at most -0.016; (library stock concentration: 400 uM) at most -0.016; (library stock concentration: 2 mM) 0.483.

As to `N#CCCc1ccc2c(c1)-c1[nH]c3ccc([N+](=O)[O-])cc3c1CC(=O)N2` [Alsterpaullone, 2-Cyanoethyl], under setting [2], the “scaled lipid accumulation score” value is 0.08.

Consider `CCCCCCCC/C=C\CCCCCCCCCCCCCC(=O)N[C@@H](CO)[C@H](O)/C=C/CCCCCCCCCCCCC` [Nervonic Ceramide], for which the “scaled lipid accumulation score” value under setting [3] is 0.002.

Consider `CCCCC[C@@H](O)/C=C/[C@H]1[C@H](O)CC(=O)[C@@H]1C/C=C\CCCC(=O)O` [15(R)-Prostaglandin E2], for which the “scaled lipid accumulation score” value under setting [3] was at most 0.

Turning to `CN1CCN(CCCN2c3ccccc3Sc3ccc(C(F)(F)F)cc32)CC1` [Trifluoperazine 2HCl], the “scaled lipid accumulation score” value under setting [2] is at most 0 and the “scaled lipid accumulation score” value under setting [1] is 0.815.

As for `CN(C)CCCN1c2ccccc2Sc2ccc(C(F)(F)F)cc21` [Triflupromazine hydrochloride], the “scaled lipid accumulation score” value was 0.585. Under “library stock concentration: 5.1 mM”, the “scaled lipid accumulation score” value is 0.697. Under setting [1], the “scaled lipid accumulation score” value was 0.508 and 0.792.

Regarding `CN1CCN(CCCN2c3ccccc3Sc3ccc(C(F)(F)F)cc32)CC1`, the “scaled lipid accumulation score” value under setting [1] was 0.99 (active).
